Compounds without any hit were thinned out: in the full panel of roughly 83,000, 20% have a hit.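 Negative percent growth values reflect cell death: -40 means 40% of the cells present at the start died, and -100 means all died.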 Active and inactive are the calls of the source. How the source made its calls: active means growth percent below 10; inactive means the rest.
Assays:
Test in all cases: NCI-60 one-dose screen, 48 h (100 = growth as untreated, 0 = no growth, -100 = all killed)
Details in all cases: 10 µM
SK-MEL-2 melanoma = system: SK-MEL-2 melanoma
SN12C renal = system: SN12C renal
UO-31 renal = system: UO-31 renal
TK-10 renal = system: TK-10 renal
ACHN renal = system: ACHN renal
CAKI-1 renal = system: CAKI-1 renal
A498 renal = system: A498 renal
CCRF-CEM leukemia = system: CCRF-CEM leukemia
MOLT-4 leukemia = system: MOLT-4 leukemia
SR leukemia = system: SR leukemia
RPMI-8226 leukemia = system: RPMI-8226 leukemia
OVCAR-8 ovarian = system: OVCAR-8 ovarian
OVCAR-5 ovarian = system: OVCAR-5 ovarian
OVCAR-4 ovarian = system: OVCAR-4 ovarian
SK-OV-3 ovarian = system: SK-OV-3 ovarian
IGROV1 ovarian = system: IGROV1 ovarian
OVCAR-3 ovarian = system: OVCAR-3 ovarian
HS 578T breast = system: HS 578T breast
EKVX NSCLC = system: EKVX NSCLC
NCI/ADR-RES ovarian = system: NCI/ADR-RES ovarian

| SMILES | growth (SK-MEL-2 melanoma) | growth (SN12C renal) | growth (UO-31 renal) | growth (TK-10 renal) | growth (ACHN renal) | growth (CAKI-1 renal) | growth (A498 renal) | growth (CCRF-CEM leukemia) | growth (MOLT-4 leukemia) | growth (SR leukemia) | growth (RPMI-8226 leukemia) | growth (OVCAR-8 ovarian) | growth (OVCAR-5 ovarian) | growth (OVCAR-4 ovarian) | growth (SK-OV-3 ovarian) | growth (IGROV1 ovarian) | growth (OVCAR-3 ovarian) | growth (HS 578T breast) | growth (EKVX NSCLC) | growth (NCI/ADR-RES ovarian) |
| --- | --- | --- | --- | --- | --- | --- | --- | --- | --- | --- | --- | --- | --- | --- | --- | --- | --- | --- | --- | --- |
| Cc1cnc(C=O)c2cccc([N+](=O)[O-])c12 | 102% (inactive) | 86.8% (inactive) | 43.5% (inactive) | 108% (inactive) | 85.8% (inactive) | 86.3% (inactive) | 106% (inactive) | 11.5% (inactive) | 61% (inactive) | 16.5% (inactive) | 68.1% (inactive) | 87.3% (inactive) | 95% (inactive) | 82.1% (inactive) | 99.6% (inactive) | 95.9% (inactive) | 101% (inactive) | 94.9% (inactive) | – | – |
| CN(C)c1ccc2c(c1)OC(N)=C(C#N)C2c1ccc2c(c1)CCO2 (stereo unspecified) | 32.1% (inactive) | – | 38.2% (inactive) | 79.1% (inactive) | 37.4% (inactive) | 37% (inactive) | -9.63% (active) | 28.7% (inactive) | 34.5% (inactive) | 38.2% (inactive) | 32.9% (inactive) | – | 57.2% (inactive) | 48.3% (inactive) | 32.2% (inactive) | – | -3.4% (active) | 23.1% (inactive) | 35.9% (inactive) | 3% (active) |
| COc1ccc2nc(NC(=O)Nc3c(F)cccc3F)sc2c1 | 114% (inactive) | – | – | 84.8% (inactive) | 106% (inactive) | 104% (inactive) | 87.9% (inactive) | 96.1% (inactive) | 98.3% (inactive) | 92% (inactive) | 87.6% (inactive) | 98.9% (inactive) | 108% (inactive) | 99.6% (inactive) | 114% (inactive) | 114% (inactive) | 118% (inactive) | – | 102% (inactive) | 105% (inactive) |
| CCN(CC)CCOC(=O)c1ccc(N=Nc2ccc(O)c(OC)c2)cc1 | 87.8% (inactive) | – | 87.8% (inactive) | 87.2% (inactive) | 105% (inactive) | 97.4% (inactive) | 80.8% (inactive) | 99.5% (inactive) | 93.8% (inactive) | 84.8% (inactive) | 99.7% (inactive) | 95.1% (inactive) | – | – | 105% (inactive) | 104% (inactive) | 98.6% (inactive) | 98.7% (inactive) | 99.2% (inactive) | 101% (inactive) |
| Cc1ccc(C)c(S(=O)(=O)NC2c3ccccc3Oc3ccccc32)c1 | 101% (inactive) | – | 81.4% (inactive) | 90.7% (inactive) | 82.3% (inactive) | 88.7% (inactive) | 90.9% (inactive) | 73.7% (inactive) | 89.3% (inactive) | 63% (inactive) | 98.2% (inactive) | 90.6% (inactive) | – | 92.6% (inactive) | 102% (inactive) | 96% (inactive) | 95.9% (inactive) | 107% (inactive) | 100% (inactive) | 88.5% (inactive) |
| Cc1c(C(=O)N[C@H](CO)Cc2ccccc2)[nH]c2ccc(Cl)cc2c1=O | 95.7% (inactive) | – | 98.2% (inactive) | 94.5% (inactive) | – | 94.8% (inactive) | 98% (inactive) | – | 92.2% (inactive) | 81.4% (inactive) | 92.3% (inactive) | 96.6% (inactive) | 112% (inactive) | 108% (inactive) | 99.8% (inactive) | – | 111% (inactive) | 102% (inactive) | 94.4% (inactive) | 108% (inactive) |
| O=C(CSc1nnc(-c2ccc(Cl)cc2)o1)c1ccccc1 | 104% (inactive) | – | 98.1% (inactive) | 97.5% (inactive) | 101% (inactive) | 99.3% (inactive) | 106% (inactive) | 94.3% (inactive) | 104% (inactive) | 94% (inactive) | 96.4% (inactive) | – | 97.7% (inactive) | 112% (inactive) | 102% (inactive) | – | 102% (inactive) | 101% (inactive) | 102% (inactive) | 94.9% (inactive) |
| COc1ccc(-c2nc(NC(=O)CS(=O)(=O)c3ccc(F)cc3)sc2C)cc1 | 72.7% (inactive) | 55.5% (inactive) | 26.8% (inactive) | 98.4% (inactive) | 73.5% (inactive) | 51.8% (inactive) | 93.6% (inactive) | 21.2% (inactive) | 35.5% (inactive) | 32.5% (inactive) | -0.965% (active) | 74% (inactive) | 95.4% (inactive) | 69.8% (inactive) | 73.6% (inactive) | 54.5% (inactive) | 56% (inactive) | 79.5% (inactive) | – | 50.6% (inactive) |
| CCOC(=O)c1sc(Nc2ncccn2)nc1-c1ccccn1 | 60.4% (inactive) | 92% (inactive) | 62.4% (inactive) | 102% (inactive) | 88.4% (inactive) | 57.2% (inactive) | 90.2% (inactive) | 46.2% (inactive) | 73.1% (inactive) | 62.7% (inactive) | 92% (inactive) | 85.7% (inactive) | 93.1% (inactive) | 42% (inactive) | 76.4% (inactive) | 87.4% (inactive) | 82.3% (inactive) | 105% (inactive) | – | 68.6% (inactive) |
| COc1ccc(NC(=O)c2sc3nc4c(cc3c2N)C(O)CCC4)cc1 (stereo unspecified) | 96% (inactive) | 99.8% (inactive) | 86.4% (inactive) | 122% (inactive) | 113% (inactive) | 92.7% (inactive) | -8.3% (active) | 101% (inactive) | 92.8% (inactive) | 67.6% (inactive) | 103% (inactive) | 101% (inactive) | 104% (inactive) | 95.6% (inactive) | 112% (inactive) | 106% (inactive) | 104% (inactive) | 112% (inactive) | – | 102% (inactive) |
| COc1cccc2c1O/C(=C\c1ncc([N+](=O)[O-])n1C)C2=O | -51.5% (active) | -54.2% (active) | -34.7% (active) | -33.7% (active) | 7.42% (active) | -26.5% (active) | -33.4% (active) | 8.19% (active) | -1.08% (active) | 6.35% (active) | -8.69% (active) | -23.3% (active) | -9.04% (active) | 7.16% (active) | -16.6% (active) | -17.7% (active) | -3.72% (active) | -24.3% (active) | – | -3.54% (active) |
| CCN(CC)CCn1c(=N)n(CC(O)c2ccc(Cl)c(Cl)c2)c2ccccc21 (stereo unspecified) | 96.8% (inactive) | 83.3% (inactive) | 64.3% (inactive) | 87.1% (inactive) | 71.5% (inactive) | 75.4% (inactive) | 52.5% (inactive) | 78.9% (inactive) | 79.7% (inactive) | 26.4% (inactive) | 68.1% (inactive) | 92.6% (inactive) | 102% (inactive) | 69% (inactive) | 92.3% (inactive) | 90.1% (inactive) | 96.7% (inactive) | 80.5% (inactive) | – | 88.6% (inactive) |
| O=C(O)CN1C(=O)C=CC1=O | 98.2% (inactive) | 106% (inactive) | 91.6% (inactive) | 96.7% (inactive) | 104% (inactive) | 102% (inactive) | 91.6% (inactive) | 107% (inactive) | 85.2% (inactive) | 109% (inactive) | 106% (inactive) | 108% (inactive) | 101% (inactive) | 115% (inactive) | 105% (inactive) | 100% (inactive) | 104% (inactive) | 107% (inactive) | – | 111% (inactive) |
| CCOC(=O)CNC(=O)Nc1ccc(Oc2ccc(NC(=O)NCC(=O)OCC)cc2)cc1 | 115% (inactive) | 94.7% (inactive) | 83.2% (inactive) | 114% (inactive) | 102% (inactive) | 95.1% (inactive) | 95.7% (inactive) | 89.4% (inactive) | 107% (inactive) | 94.2% (inactive) | 99.9% (inactive) | 98.4% (inactive) | 112% (inactive) | 106% (inactive) | 104% (inactive) | 102% (inactive) | 107% (inactive) | 101% (inactive) | – | 101% (inactive) |
| COc1cc(C)c2sc3ccccc3c(=O)c2c1NCCN(C)C | 121% (inactive) | 54.2% (inactive) | 32% (inactive) | 61.9% (inactive) | 38.4% (inactive) | 39.7% (inactive) | 55% (inactive) | 22.6% (inactive) | 1.59% (active) | 3.64% (active) | 33.3% (inactive) | 40.5% (inactive) | 87% (inactive) | 72.8% (inactive) | 65.7% (inactive) | 29.3% (inactive) | 87.4% (inactive) | 58.6% (inactive) | – | 61.9% (inactive) |
| O=C1/C(=C/c2ccc(O)cc2)Cc2ccc(Cl)cc21 | 93% (inactive) | 77.8% (inactive) | 45.2% (inactive) | 127% (inactive) | 80% (inactive) | 68.3% (inactive) | 121% (inactive) | 67.7% (inactive) | 70.3% (inactive) | 117% (inactive) | 120% (inactive) | 86.3% (inactive) | 111% (inactive) | 85.5% (inactive) | 111% (inactive) | 18.8% (inactive) | 93% (inactive) | 95.4% (inactive) | – | 94.2% (inactive) |
